# Experimental data from the OligoGym collection.
# Biological target: LIPA
# Assay: pooled miR-30 sensor sort-seq; sequence = guide strand
# Conditions: shRNA
# Also: reference of the scale not given here.
row,Sequence,sensor-assay potency score (higher = more potent)
1,TTGACGTCGTAGACATCTGCAA,-0.272
2,TTGACTATGCACCTGCTGCAGG,-0.688
3,TATATCCATCTTCTGTCTCAAC,-1.24
4,TTAACAAGCATTGTACTGTTAG,-0.745
5,TATTGTAAGGAAATGATGCTGC,0.625
6,TATGACATGAGTGCAAACGTGG,-0.073
7,TTTGTCTCCAAATAAGTCCTTA,-0.0541
8,ATCTTCTGTCTCAACTAGGTAT,-0.881
9,TTCAGTATGACATGAGTGCAAA,-1.31
10,TTAACCATTAACAAGCATTGTA,0.00545

# Biological target: LIPK
# Assay: as above
# Conditions: shRNA
row,Sequence,sensor-assay potency score (higher = more potent)
1,TTTCTTGTCATAACCATACATA,-0.84
2,TTTGTCACCAAACAACACCTTA,-0.763
3,TATTTAACTGTGACAACTGGAG,-0.414
4,TTCCTTTCTTGTCATAACCATA,-1.36
5,TAGGTCTTGGTAAATTTCCTGA,-0.456
6,TATTGCTGTTGGAACTTCCATC,-0.879
7,TATCTTAATCTTTTTAGCCAGT,-0.586
8,TTGTAGTGTGGAATCAGCTTGT,0.39
9,AACACCTTAACTACTCGCCTGG,-0.456
10,TAATGTTGTATAAAGGAGGTGT,0.558
11,TAGCTTTCGATTGCACACTTTG,-1.01
12,TTGTTGTAACATCATACTCTTC,-0.891

# Biological target: LITAF
# Assay: as above
# Conditions: shRNA
row,Sequence,sensor-assay potency score (higher = more potent)
1,TAATTGGATTGTTATTGGGGAT,-0.833
2,AATAACTGTTAACAGCCACTGT,-0.0828
3,TTAACAGCCACTGTCTCTTCAT,-0.139
4,TAACTGTTAACAGCCACTGTCT,-0.461
5,TATAGGACAGCTGACTCACGAT,-0.462
6,ATAACTGTTAACAGCCACTGTC,-0.861
7,ACAGTAATGGTCCACGTCCTGC,-1.32
8,TTATAGGACAGCTGACTCACGA,0.0157
9,TTGCAGGAAGGACAACACATTT,-1.76
10,TAATGGTCCACGTCCTGCAGGG,-0.698
11,TAACAGCCACTGTCTCTTCATA,-1.19
12,TGACTCACGATCATCTTGTTGC,-0.0822

# Biological target: LMO4
# Assay: as above
# Conditions: shRNA
row,Sequence,sensor-assay potency score (higher = more potent)
1,TTGGTGTAACAGGACGTGCCGA,-0.708
2,TAGAGCATGTAAAACACTTAAG,-1.33
3,TAAGATGATACACATTGCCTTG,-0.884
4,TTCACTCGCAGGAATCGACTGT,0.156
5,TAGTGAAACCGATCTCCCGGGA,-0.538
6,TTAAGATGATACACATTGCCTT,-0.509
